Assay outcomes as filed in PubChem BioAssay.
A selection: hits, their analogues and other compounds. The true share with any hit is near 3%.
TRPM1 prom inh: inhibitors of MITF-dependent TRPM1 promoter reporter, primary screen, cell-based, SK-MEL-5, single point, luciferase | SK-MEL-5 TRPM1 promoter luciferase, 24 h | inhibition, % at 12.5 µM | actives 0.83% (n = 330,000) | AID 488899, 2010;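 active means mean inhibition across replicates of 60% or more, whatever share of single replicates reaches that level; inconclusive means some that reach 60%, reason not given; inactive means mean inhibition across replicates below 60%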
Shn3 3UTR inh: reduction of Shn3 3'UTR firefly luciferase signal, primary screen, Schnurri-3 inhibitor project, cell-based, Clone20 osteoblasts, set 2 | actives 0.52% (n = 360,000) | Clone20 osteoblast Shn3 3'UTR firefly luciferase, 24 h | inhibition, % at 12.5 µM;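 active means mean inhibition of at least 75% with every replicate also reaching 75%; inconclusive means mean inhibition at least 75% but some replicate below; inactive means mean inhibition below 75%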;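 further: 0% = median of neutral control wells and 100% = pilot-screen positive control compound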
PAX8 reporter: inhibitors of PAX8-driven TPO luciferase reporter, primary screen, RMG-I cells, single concentration; SteadyGlo, 24 h; inhibition, % at 12.6 µM; actives 1.2% (n = 360,000); AID 652154, 2013;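 active means mean replicate inhibition at least 60% with every replicate also reaching 60%; inconclusive means only one of the two criteria is met; inactive means mean below 60% and not all replicates reaching 60%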;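 further: luciferase light reporting Pax8 driven TPO promoter activity; plate controls were median of neutral control wells for no effect and mitoxantrone controls for full effect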
EWS-Fli inh: EWS/Fli-driven NR0B1 reporter inhibitors, primary screen, A673 cells, NR0B1 luciferase, luminescence, MLPCN library | inhibition, % at 12.6 µM | actives 0.67% (n = 350,000) | AID 651661, 2012 | viability-normalised;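 active means mean inhibition of at least 50% after viability correction, with every replicate also passing that limit; inconclusive means mean reaches 50% but only one of two replicates passes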;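 further: firefly luciferase signal divided by Alamar Blue viability fluorescence both relative to DMSO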
Peg3 prom inh: Peg3 promoter-driven luciferase inhibitors, primary screen, cell-based, HeLa, luciferase luminescence; HeLa PEG-Prom luciferase reporter, overnight; inhibition, % at 20 µM; actives 1.7% (n = 360,000);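 active means inhibition of at least 50% at 20 µM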
ABHD5 PLIN5 PPI: ABHD5-PLIN5 interaction inhibitors, primary screen, cell lysate, split luciferase complementation, luminescence. inhibition, % at 4 µM. Split G. princeps luciferase complementation, 4 h. Perilipin-5 (Homo sapiens) + 1-acylglycerol-3-phosphate O-acyltransferase ABHD5 (Homo …. actives 0.78% (n = 360,000);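 active means inhibition above the mean inhibition across every tested compound plus 3 SD, cut at about 22% in these data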;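 further: 0% = DMSO only wells and the 100% control is not disclosed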
Target sequence (Q00G26 whole entry, looked up): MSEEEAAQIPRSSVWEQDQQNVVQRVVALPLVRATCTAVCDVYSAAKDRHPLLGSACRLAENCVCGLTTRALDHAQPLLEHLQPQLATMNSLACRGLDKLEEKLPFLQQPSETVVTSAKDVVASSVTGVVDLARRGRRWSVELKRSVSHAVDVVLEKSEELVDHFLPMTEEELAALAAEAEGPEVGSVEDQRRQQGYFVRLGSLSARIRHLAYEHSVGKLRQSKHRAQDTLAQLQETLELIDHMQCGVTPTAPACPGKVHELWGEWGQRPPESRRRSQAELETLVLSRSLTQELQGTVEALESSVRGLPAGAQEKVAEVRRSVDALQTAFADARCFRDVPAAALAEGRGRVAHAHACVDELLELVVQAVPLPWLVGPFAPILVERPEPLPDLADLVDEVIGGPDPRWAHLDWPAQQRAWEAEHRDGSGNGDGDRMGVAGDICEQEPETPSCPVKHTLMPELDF
Target sequence (Q8WTS1 whole entry, looked up): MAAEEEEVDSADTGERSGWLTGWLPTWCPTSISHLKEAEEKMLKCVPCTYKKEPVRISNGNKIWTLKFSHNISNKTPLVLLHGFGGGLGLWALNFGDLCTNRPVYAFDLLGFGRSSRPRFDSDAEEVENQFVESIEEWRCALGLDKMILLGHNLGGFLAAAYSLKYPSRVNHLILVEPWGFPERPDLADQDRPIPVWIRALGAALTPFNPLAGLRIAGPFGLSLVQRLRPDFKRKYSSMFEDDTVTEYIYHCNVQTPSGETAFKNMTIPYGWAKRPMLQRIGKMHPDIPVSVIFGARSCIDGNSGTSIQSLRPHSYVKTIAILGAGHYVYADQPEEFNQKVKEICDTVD
Active calls of the source: *; ? = inconclusive; . = no result shown; ! = not active in a repeat.

SMILES	TRPM1 prom inh	Shn3 3UTR inh	PAX8 reporter	EWS-Fli inh	Peg3 prom inh	ABHD5 PLIN5 PPI
COC(=O)[C@]12CCCCC=C1N(Cc1ccco1)C(=O)[C@H](CC(=O)N1CCSCC1)C2	.	.	17	4	.	-4
COc1ccc(OC)c2[nH]c(C(=O)N/N=C/c3ccccc3O)cc12	60	93*	42	8	63*	1
CC(=O)OC1CCC2C3CCC4OC(=O)CCC4C3CCC12C (stereo not drawn)	-8	-16	5	2	4	5
CCCCN(CC)CCCNC(=O)c1cc2c(=O)n(CC)c3ccccc3c2s1	69*	-89	5	23	89*	11
CCCCNC(=O)O[C@@H]1C[C@H]2CCCC(=O)N3CC[C@@H](C1)[C@@H]23	-3	-6	-3	-5	-11	4
O=c1c2ccccc2ncn1Cc1ccc(Cl)c(Cl)c1	-16	14	14	13	13	1
Cc1cccc(C(=O)N=c2c(C#N)cc3c(=O)n4cccc(C)c4nc3n2Cc2ccco2)c1	-11	-7	-3	-18	-30	50*!
O=C(CNC(=O)c1ccc(S(=O)(=O)N2CCCC2)cc1)N/N=C/c1ccccc1Cl	3	41	10	.	14	7
CC(C)CC#Cc1ccc2c(c1)O[C@@H](CN(C)C(=O)c1cccc(F)c1)[C@@H](C)CN([C@H](C)CO)S2(=O)=O	.	.	.	11	.	.
Cc1ccc2[nH]c3c(=O)n(CC(=O)Nc4ccccc4N4CCN(C)CC4)ncc3c2c1	-5	0	-1	.	53*	1
C[C@H](NC(=O)C[C@H]1C[C@H]2c3cc(NS(=O)(=O)c4ccc(F)cc4)ccc3O[C@H]2[C@H](CO)O1)c1ccccc1	.	.	40	12	.	.
CCc1nc(C)cn1S(=O)(=O)c1ccc([N+](=O)[O-])cc1	-2	5	-6	-1	5	-4
CC(C)(C)C(=O)NC(=S)NNC(=O)c1sc2ccccc2c1Cl	80*	91*	.	.	78*	-5
Cc1noc(C)c1S(=O)(=O)N(C)C[C@H]1OCCCC[C@H](C)Oc2ccc(NS(=O)(=O)c3ccc(Cl)cc3)cc2C(=O)N([C@H](C)CO)C[C@@H]1C	.	.	70*	4	.	.
O=S1(=O)C=C(Sc2nnc(-c3ccccc3)o2)c2ccccc21	96*	98*	.	.	110*	15
COc1ccc(NC(=O)Nc2ccc3c(c2)C(=O)N([C@H](C)CO)C[C@H](C)[C@H](CN(C)Cc2ccc(C(=O)Nc4ccccc4N)cc2)OCCCC[C@@H](C)O3)cc1	.	.	-17	-6	.	.
O=C(Nc1ccncc1NC(=O)c1cccc([N+](=O)[O-])c1)c1cccc([N+](=O)[O-])c1	-9	-1	9	1	58*	5
Cc1ccc(-n2nnnc2CNC(=O)c2ccc([N+](=O)[O-])o2)cc1C	62*	6	84*	26	22	-6
O=C(Nc1cc(F)ccc1F)N[C@H]1C=C[C@H](CC(=O)N2CCc3ccccc3C2)O[C@@H]1CO	.	.	-15	0	.	.
O=C(COC(=O)C1CC1)NCCc1ccc(Cl)cc1	-3	-14	-6	0	-10	-4
CO[C@H]1CN(C)C(=O)c2cc(NC(=O)C3CC3)ccc2OC[C@H](C)N(C(C)=O)C[C@H]1C	.	.	3	1	.	.
CCOC(=O)C(Cc1nc(OCc2ccccc2)cc(OCc2ccccc2)n1)=NO	-8	17	18	22	55*	-8
CCCCNc1c(-c2ccc(OC)c(SC(C)CC)c2)nc2ccc(C)cn12 (stereo not drawn)	1	5	-2	39	100*	2
c1cc2c3c(cccc3c1)NC1(CCCCCC1)N2	29	11	.	.	-28	0
COc1ccc(Br)cc1C(=O)Nc1cccc(-c2nnc(-c3ccco3)o2)c1	-7	62	.	.	53*	-2
Cn1ncc2c(O/N=C(\N)c3ccc(C(C)(C)C)cc3)ncnc21	80*	5	.	.	112*	-5
Cc1cc(O)c(C=O)c2c1C(=O)Oc1c(CO)c(O)c3c(c1O2)C(O)OC3=O (stereo not drawn)	2	-1	.	.	14	73*
